From PubChem
TDP1 inh: TDP1 (human) enzyme inhibition; actives 0.28% (n = 350,000); recombinant TDP1, AlphaScreen DNA substrate cleavage; Q9NUW8; Potency, µM (series often up to 130 µM), most hits filed as inhibitors; also: nearly all actives have a fitted effect of over 40% in size
Target sequence (Q9NUW8 whole entry, looked up): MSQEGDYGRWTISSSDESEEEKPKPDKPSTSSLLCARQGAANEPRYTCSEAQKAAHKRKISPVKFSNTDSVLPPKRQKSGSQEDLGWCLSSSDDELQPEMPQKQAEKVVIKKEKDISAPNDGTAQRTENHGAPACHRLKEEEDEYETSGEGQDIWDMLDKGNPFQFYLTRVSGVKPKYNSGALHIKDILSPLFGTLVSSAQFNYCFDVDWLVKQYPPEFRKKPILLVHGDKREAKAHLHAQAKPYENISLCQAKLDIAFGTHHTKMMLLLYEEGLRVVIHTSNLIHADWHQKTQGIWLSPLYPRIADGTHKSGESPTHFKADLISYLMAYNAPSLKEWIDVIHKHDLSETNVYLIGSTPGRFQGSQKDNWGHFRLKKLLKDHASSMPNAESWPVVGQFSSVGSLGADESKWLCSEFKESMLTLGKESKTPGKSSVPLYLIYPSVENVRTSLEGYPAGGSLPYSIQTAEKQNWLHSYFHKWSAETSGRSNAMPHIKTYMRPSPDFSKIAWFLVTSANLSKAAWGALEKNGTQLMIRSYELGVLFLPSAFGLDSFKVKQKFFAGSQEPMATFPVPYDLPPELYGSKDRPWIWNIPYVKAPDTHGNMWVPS
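AlphaScreen read-out: signal falls as enzyme removes the 3' tyrosine-FITC from a 5'-biotinylated DNA oligo (15 nM, 5 min, RT). Enzyme was E. coli-made recombinant Tdp1 at 1 nM, exposed to compound for 15 min beforehand; beads 10 ug/ml, 10 min.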
CtBP-E1A inh: blocks the CtBP interaction with E1A. AlphaScreen GST-E1A/His-CtBP binding, 1536-well; hits give low values. activity change, % (test concentration not listed). actives 0.49% (n = 340,000); in the data active = activity change below about -65%; inconclusive = mostly about -30% to -63%
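Homogeneous bead-based format: GST-tagged E1A captured on glutathione donor beads, His-tagged CtBP on nickel acceptor beads; compounds precede bead addition by 2 h at 37 °C.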
Six1-Eya2 inh: inhibitors of human Six1/Eya2 interaction; Q15475+O00167; AlphaScreen GST-Six1/His-Eya2 binding, biochemical; hits give low values; activity change, % (no concentration beside the values); actives 0.56% (n = 360,000); AID 651725; in the data active = activity change below about -65%; inconclusive = mostly about -30% to -63%
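Homogeneous AlphaScreen proximity assay pairing GST-Six1 with His-tagged Eya2 (added as 5X mix: 250 nM and 500 nM) in 50 mM Tris pH 8.0, 300 mM NaCl, 1 mM TCEP. Glutathione donor and nickel acceptor beads; 1 h, 37 °C, dark.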
IL-1B inflam inh: inflammasome signaling inhibition, IL-1 beta readout. THP-1 LPS/ATP IL-1B secretion, AlphaLISA, 16 h; hits give low values. activity change, % at 57.5 µM. actives 4.7% (n = 360,000). AID 743279; in the data active = activity change below about -50%; inconclusive = mostly about -30% to -49%
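THP-1 cells pretreated 1 hr with compounds (up to 57.5 uM final), then stimulated with LPS (250 ng/mL final) plus ATP (1.25 mM final); secreted IL-1B measured by AlphaLISA after 16 hr, decreased signal indicating inhibition.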
TDP1 cell noCPT: qHTS for Inhibitors of human tyrosyl-DNA phosphodiesterase 1 (TDP1): qHTS in cells in absence of CPT; DT40 Tdp1-/- hTDP1 cells, no CPT, ATP luminescence, 48 h; Potency, µM (highest dose often 46.2 µM), hits mostly inhibitors; actives 15% (n = 420,000); also: nearly all actives have a fitted effect of over 55% in size
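DT40 Tdp1-/-;hTDP1 cells, no CPT (DMSO vehicle only), 400 cells/well; compounds pin-transferred; ≥48 hr, 37 °C; CellTiter-Glo 30 min RT dark, luminescence read.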
TDP1 cell CPT: DT40-hTDP1 cell growth loss with CPT | actives 12% (n = 420,000) | chicken DT40 Tdp1-/-;hTDP1 cells + 20 nM CPT, ATP luminescence, 48 h | Potency, µM (titrated, usually from 46.2 µM), hits mostly inhibitors; also: nearly all actives have a fitted effect of over 55% in size
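Chicken DT40 Tdp1-/- cells complemented with human TDP1, 400 cells/well, exposed to compounds plus 20 nM camptothecin for at least 48 h at 37 C; viability read as ATP content by CellTiter-Glo luminescence.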
Large screens that a line does not name were inactive. Hits are enriched below; roughly 18% of the tested compounds scored in any of these assays. Unless noted, calls follow the shape of the dose curve; as a rule, active = well fitted curve in the direction sought with a large enough effect; inconclusive = small, poorly fitted or top-dose-only effect, or another doubt; inactive = no such curve, though single readings can be large; an effect the other way counts as inactive or inconclusive.

COC(=O)c1ccc2c(=O)n(Cc3ccc(C(=O)NCCCN4CCC(C)CC4)cc3)c(=S)[nH]c2c1	IL-1B inflam inh -106, TDP1 cell noCPT 16µM, TDP1 cell CPT 21µM
COc1cc(OC)cc(-c2c(C#Cc3ccsc3)c3cc(-c4ccc(N(C)C)nc4)ccc3n2C)c1	TDP1 cell noCPT 21µM, TDP1 cell CPT inconclusive
C(=N\Nc1ccc2nncn2n1)/c1ccccn1	CtBP-E1A inh inconclusive, Six1-Eya2 inh inconclusive, TDP1 cell noCPT 23µM, TDP1 cell CPT 12µM (no result: IL-1B inflam inh)
O=C(OCC(=O)N1CCN(C(=O)c2ccco2)CC1)c1ccccc1OCc1ccc(Cl)cc1	TDP1 cell noCPT 23.1µM, TDP1 cell CPT 16.4µM
CCOC(=O)COn1c(SCC(=O)OCC)nc2ccccc2c1=O	none
CN(Cc1ccccn1)C(=O)CC1C(=O)NCCN1Cc1ccc(F)cc1Cl (centres undefined)	none
CCc1ccccc1N(C)S(=O)(=O)c1cc(-c2cc(C)no2)ccc1OC	TDP1 cell noCPT inconclusive, TDP1 cell CPT 13µM
CN1CCc2c(OCc3ccc(F)cc3)cccc2C1=O	TDP1 cell noCPT inconclusive
COc1ccc(OC)c(N/C(N)=N/c2nc(C)cc(C)n2)c1	IL-1B inflam inh -77, TDP1 cell noCPT 18µM, TDP1 cell CPT inconclusive (no result: TDP1 inh)
C/C(=N\NC(=O)CNC(=O)c1ccncc1)c1ccc(C)cc1	none
CCOC(=O)N1CCN(C(=O)C2CCC(CNS(=O)(=O)c3ccc(Cl)cc3)CC2)CC1 (centres undefined)	TDP1 cell noCPT inconclusive, TDP1 cell CPT inconclusive
O=[N+]([O-])c1ccc(N=Nc2ccc(O)c3ccccc23)cc1	CtBP-E1A inh -70, Six1-Eya2 inh inconclusive, IL-1B inflam inh -76, TDP1 cell noCPT 2.6µM, TDP1 cell CPT 15µM (no result: TDP1 inh)
COc1cccc(CNC(=O)CN(C)S(=O)(=O)c2cnc[nH]2)c1	none
COc1ccc(OCC(=O)Nc2cc(-c3nn(C)c(=O)c4ccccc34)ccc2OC)cc1	TDP1 cell noCPT 16µM, TDP1 cell CPT 16µM
COc1ccc(-c2cc(C)no2)cc1S(=O)(=O)Nc1c(C)cc(C)cc1C	TDP1 cell noCPT 21µM, TDP1 cell CPT inconclusive (no result: CtBP-E1A inh, Six1-Eya2 inh, IL-1B inflam inh)
CCOC(=O)c1cnc2ccc(OC)cc2c1NCCN1CCOCC1	TDP1 cell noCPT inconclusive (no result: CtBP-E1A inh)
Cc1ccc(S(=O)(=O)N(C)C)cc1NC(=O)COC(=O)/C(=C/c1ccc(F)cc1)c1cccs1	TDP1 cell noCPT 26µM, TDP1 cell CPT 13µM
Cc1ccn2cc(C(=O)Nc3ccc4c(c3)OCCO4)nc2c1	IL-1B inflam inh -89.1
CN=C(c1ccco1)n1c(=S)nc(-c2ccco2)n(C)c1=S	TDP1 cell noCPT inconclusive, TDP1 cell CPT inconclusive (no result: TDP1 inh)
CN(C)c1nc2ncn(Cc3ccccc3)c2c(=O)[nH]1	none
CCOc1ccc(N=C2NN=C(c3cc(C)n(CC4CCCO4)c3C)CS2)cc1 (centres undefined)	TDP1 cell noCPT 23.1µM, TDP1 cell CPT inconclusive
Cc1ccc(NC(=O)CN(Cc2ccco2)Cc2ccccc2O)cc1C	IL-1B inflam inh -62, TDP1 cell noCPT inconclusive, TDP1 cell CPT inconclusive
O=C(Nc1cc(F)ccc1F)c1cnn2c(C(F)F)cc(-c3ccccc3)nc12	none (no result: CtBP-E1A inh, Six1-Eya2 inh, IL-1B inflam inh)
COc1cccc(OC)c1C(=O)Nc1ccccc1N1CCCCC1	IL-1B inflam inh -51, TDP1 cell noCPT inconclusive, TDP1 cell CPT inconclusive (no result: TDP1 inh)
O=C(NCCc1ccc(F)cc1)c1cc([N+](=O)[O-])ccc1N1CCOCC1	none (no result: TDP1 inh)
CSc1ccc(S(=O)(=O)NCC(=O)OCC(=O)N(C)C2CCCCC2)cc1[N+](=O)[O-]	none
COc1cc(OC)c2c(-c3ccccc3)cc(=O)oc2c1C(CC(=O)N1CCCC1)c1ccc(N(C)C)cc1 (centres undefined)	none (no result: CtBP-E1A inh, Six1-Eya2 inh, IL-1B inflam inh, TDP1 cell noCPT, TDP1 cell CPT)
COc1cc(C(=O)Nc2ccc(-c3cc(C(F)(F)F)nn3-c3ccccc3)cc2)cc(OC)c1OC	TDP1 cell noCPT 14.6µM, TDP1 cell CPT 16.4µM (no result: CtBP-E1A inh, Six1-Eya2 inh, IL-1B inflam inh)
CC(C)(C)OC(=O)NCCCCCc1cn(CC(=O)NCCCCCCCCCCC(=O)N2CCN(C(=O)OC(C)(C)C)CC2)nn1	TDP1 cell noCPT 6.5µM, TDP1 cell CPT 5.8µM
O=C(Nc1cccc(-c2cccc(F)c2)c1)C1CCN(C2CCC2)CC1	TDP1 cell noCPT 5.2µM, TDP1 cell CPT inconclusive (no result: CtBP-E1A inh)
O=C(NCC(O)c1nc2ccccc2[nH]1)c1cc([N+](=O)[O-])ccc1F (centres undefined)	IL-1B inflam inh -86.6, TDP1 cell noCPT inconclusive, TDP1 cell CPT inconclusive (no result: TDP1 inh)
Cc1c(C(=O)OCC(=O)N(CC(C)C)c2c(N)n(Cc3ccccc3)c(=O)[nH]c2=O)oc2ccccc12	TDP1 cell noCPT inconclusive
O=S(=O)(Nc1ccc(S(=O)(=O)Nc2ccccc2)cc1)c1ccccc1	TDP1 cell CPT inconclusive
